# Sampled rows, rich in hits. Any-hit rate of the full collection: about 12%.
# BAZ2B inh = inhibitors of human BAZ2B bromodomain; Q9UIF8; AlphaScreen BAZ2B-H3K14Ac peptide displacement; Potency, µM (series often up to 114 µM), for inactives: at the top dose activity change, negative = inhibition, hits mostly inhibitors; hit rate 4.4% among 360,000; further: potency means the concentration at half of the fitted maximal effect; on the % scale 0 is the no-effect control and ±100 the full control effect; nearly all actives have a fitted effect of over 60% in size
#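 AlphaScreen displacement of biotin-H3(5-23)K14Ac peptide (50 nM final) from BAZ2B (50 nM final) in PBS pH 7.4, 0.01% Tween-20; complex preformed 30 min RT, then compounds (top 110 uM) 30 min RT, beads 20 min dark.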
# HP1b binding inh = HP1-beta chromodomain-methylated histone interaction inhibition | AlphaScreen HP1-beta / biotin-H3K9me3 peptide binding | Potency, µM (top dose mostly 114 µM), without a hit: at the highest dose activity change, negative = inhibition, usual class: inhibitors | hit rate 0.56% among 390,000; further: potency means the concentration at half of the fitted maximal effect; nearly all actives have a fitted effect of over 70% in size
#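 HP1-beta protein (50 nM final) preincubated 30 min at room temperature with biotinylated H3(1-18)K9me3 peptide (50 nM) in PBS pH 7.4, 0.01% Tween-20, then compound added for 30 min. AlphaScreen streptavidin donor/nickel chelate acceptor beads (10 ug/mL final), 30 min dark, luminescence read.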
# PLK1 PBD block = inhibitors of human PLK1 polo-box domain binding | P53350 | Plk1 PBD binding of FITC phosphopeptide, fluorescence polarization | Potency, µM, without a hit: max response, negative = inhibition, actives largely listed as inhibitors | hit rate 2.8% among 360,000 | AID 720504; further: potency means the concentration at half of the fitted maximal effect; series mostly up to about 57 µM; on the % scale 0 is the no-effect control and ±100 the full control effect; nearly all actives have a fitted effect of over 65% in size
# JMJD2A Tudor inh = blocks the human JMJD2A Tudor domain; AlphaScreen JMJD2A-Tudor / H3K4me3 peptide binding; AID 504339; hit rate 4.4% among 390,000; Potency, µM (titrated, usually from 114 µM), inactives show at the highest dose activity change, negative = inhibition, hits mostly inhibitors; further: potency means the concentration at half of the fitted maximal effect; on the % scale 0 is the no-effect control and ±100 the full control effect; nearly all actives have a fitted effect of over 50% in size
# Target sequence (O75164 whole entry, looked up, the tested form may be a part): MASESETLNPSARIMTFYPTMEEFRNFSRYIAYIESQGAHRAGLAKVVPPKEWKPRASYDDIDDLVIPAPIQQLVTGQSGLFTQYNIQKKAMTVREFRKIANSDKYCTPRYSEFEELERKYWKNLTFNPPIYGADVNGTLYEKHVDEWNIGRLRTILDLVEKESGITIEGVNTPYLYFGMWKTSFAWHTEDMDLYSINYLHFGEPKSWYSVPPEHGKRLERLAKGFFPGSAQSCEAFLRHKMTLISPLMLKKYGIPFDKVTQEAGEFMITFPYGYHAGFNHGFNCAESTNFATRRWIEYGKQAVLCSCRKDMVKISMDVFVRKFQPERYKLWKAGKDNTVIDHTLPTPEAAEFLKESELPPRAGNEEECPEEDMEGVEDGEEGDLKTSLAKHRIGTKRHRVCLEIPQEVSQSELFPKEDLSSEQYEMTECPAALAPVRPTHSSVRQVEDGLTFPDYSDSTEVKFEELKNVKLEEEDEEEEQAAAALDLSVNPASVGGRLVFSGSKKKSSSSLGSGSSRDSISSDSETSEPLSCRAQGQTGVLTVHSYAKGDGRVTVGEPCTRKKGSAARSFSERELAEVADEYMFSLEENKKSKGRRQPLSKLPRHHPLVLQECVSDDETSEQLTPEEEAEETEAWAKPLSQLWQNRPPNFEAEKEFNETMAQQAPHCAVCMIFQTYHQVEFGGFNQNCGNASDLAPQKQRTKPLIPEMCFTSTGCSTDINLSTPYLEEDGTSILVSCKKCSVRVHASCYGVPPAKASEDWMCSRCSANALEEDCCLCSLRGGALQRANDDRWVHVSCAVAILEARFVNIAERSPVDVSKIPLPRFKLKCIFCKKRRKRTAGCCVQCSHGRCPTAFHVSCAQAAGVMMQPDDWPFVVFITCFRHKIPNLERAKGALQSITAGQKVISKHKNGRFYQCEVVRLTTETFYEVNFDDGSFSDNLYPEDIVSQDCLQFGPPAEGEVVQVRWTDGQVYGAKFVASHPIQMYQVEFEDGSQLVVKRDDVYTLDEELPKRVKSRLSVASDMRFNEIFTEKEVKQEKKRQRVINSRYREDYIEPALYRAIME
# G9a block = blocks human histone lysine methyltransferase G9a; Q96KQ7; hit rate 8.8% among 350,000; Potency, µM (doses to about 102 µM), for the others: at the top dose activity, negative = inhibition, usual class: inhibitors; G9a H3K9 monomethylation, AlphaScreen, 2 h; further: potency means the concentration at half of the fitted maximal effect; on the % scale 0 is the no-effect control and ±100 the full control effect; nearly all actives have a fitted effect of over 75% in size
#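 Step 1: enzyme (final 20 nM) with compound, 15 min RT. Step 2: substrate peptide 500 nM and SAM 20 uM, 2 h RT. Step 3: anti-H3K9me1 antibody and AlphaScreen beads, 10 min, then plate read.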
# PI5P4Ka inh = blocks human PI5P4K alpha kinase activity; P48426; PI5P4Kalpha enzyme, ADP-Glo luminescence, 60 min; active compounds read low; max response, %; hit rate 1.2% among 330,000; active means max response of -50% or lower; inconclusive means between -30% and -50%; inactive means -30% or higher; further: value at the top dose of about 77 µM; on the % scale 0 is the no-effect control and ±100 the full control effect
#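 Reactions run in 0.038 M HEPES pH 7.4, 0.28 mM EGTA, 0.1% CHAPS and 5% DMSO, with PI5P4Kalpha, substrate, compound and 5 microM ATP final, one hour at room temperature. Readout is ADP-Glo luminescence.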
# The depositor's hits bear a star; ? = inconclusive; nt = no result shown; [ ] = another dose, or the depositor's remark. Unless noted, the call rests on the fitted dose curve; in most records, active means well fitted curve in the direction sought with a large enough effect; inconclusive means small, poorly fitted or top-dose-only effect, or another doubt; inactive means no such curve, though single readings can be large; an effect the other way counts as inactive or inconclusive.
SMILES,BAZ2B inh,HP1b binding inh,PLK1 PBD block,JMJD2A Tudor inh,G9a block,PI5P4Ka inh
S=C(c1ccc(-c2ccc(Cl)c(Cl)c2)o1)N1CCOCC1,11µM*,?,27µM*,35µM*,?,nt
Cc1ccc(S(=O)(=O)Nc2ccc(N(C)C)cc2)cc1,35µM*,?,-8%,56µM*,-148%[59 µM],-3
COc1ccc(N2CCN(S(=O)(=O)CCNS(=O)(=O)c3ccccc3)CC2)cc1,-3%,29%,-1%,8%,14µM*,-4
O=C(OCCN1C(=O)c2cccc3c(N4CCOCC4)ccc(c23)C1=O)c1ccc(Cl)cc1,82%,161%,?,74%,245%[59 µM],16
Cc1cc(NC(=O)CN(C)S(=O)(=O)c2ccc3c(c2)CCC(=O)N3)ccc1Br,-3%,11%,nt,-12%,-47%[59 µM],nt
O=c1[nH]c(-c2ccccn2)nc2sc(-c3ccccc3)cc12,45µM*,47%,11µM*,?,8.9µM*,?
CCn1c(C)[n+](CC)c2ccc(C(=O)N(C)c3ccccc3)cc21,-27%,30%,3%,-1%,35µM*,0
O=[N+]([O-])c1ccc(Cl)c(C2Nc3cccc4cccc(c34)N2)c1,18µM*,?,-5%,25µM*,13µM*,-18
NC(=S)NN=C1c2cc(OCCN3CCOCC3)ccc2-c2ccc(OCCN3CCOCC3)cc21,40µM*,?,-18%,?,32µM*,-4
COc1cccc(NC(=S)N(Cc2ccc(Cl)cc2)Cc2ccc(C(=O)O)cc2)c1,4%,8%,?,-9%,50µM*,-2
Cc1oc(-c2ccccc2F)nc1CS(=O)(=O)CC(=O)N1CCN(Cc2ccccc2)CC1,-22%,11%,-13%,-20%,50µM*,8
CCOC(=O)C1=C(C)N(c2ccccc2)C(=O)/C1=C\c1ccco1,-7%,-44%,-3%,?,40µM*,-1
COc1ccc(C(=O)CN2CCN(CCN3C(=O)c4cccc5cccc(c45)C3=O)CC2)cc1,nt,-9%,19µM*,-18%[11.4 µM],nt,-24
Cc1nc(C(F)(F)F)ccc1C(=O)N1CCC1(C)C(=O)NS(=O)(=O)c1ccc(C(C)(C)C)cc1 (stereo not drawn),nt,nt,1%,nt,nt,9
COc1cccc(CNc2nc3cc(-c4cnn(Cc5ccccc5)c4)sc3c(=O)n2C)c1,nt,nt,-4%,nt,nt,6
COc1ccc(N=Nc2nc3ccc(Br)cc3n2C)cc1,63µM*,?,?,?,6.3µM*,-3
COc1ccc(C2C(C(=O)c3ccccc3)N3c4ccccc4C=CC3C2[N+](=O)[O-])cc1 (stereo not drawn),?,-5%,43%,-23%,35µM*,-14
O=C(CCCN1C(=O)/C(=C\c2cccs2)SC1=S)Nc1ccccn1,?,?,0%,?,?,-1
COc1ccccc1C(=O)NCC(c1ccc(N(C)C)cc1)N1CCc2ccccc21 (stereo not drawn),10µM*,11µM*,nt,11µM*,14µM*,nt
COc1ccc([C@H]2C[C@H](n3cc(C4CC4)nn3)[C@@H](O)CN2C(=O)C2CCCCC2)cc1,nt,nt,2%,nt,nt,-2
Cc1ccc(S(=O)(=O)c2nc(-c3ccco3)oc2SC(C)c2ccccc2)cc1 (stereo not drawn),-20%,20%,nt,-19%,?,nt
[O-]/C(=C(\C(=S)NCc1ccc2c(c1)OCO2)[n+]1ccccc1)c1ccc(Cl)s1,45µM*,-10%,?,-33%,28µM*,-1
O=C(O)Cn1c(-c2cscn2)nc2ccccc21,?,-5%,-2%,16µM*,45µM*,nt
O=C(NCc1ccccc1)c1cccnc1,9%,8%,-14%,-11%,?,-2
Clc1ccccc1OCCn1cnc2ccccc21,11%,14%,-6%,-18%,7%[12.7 µM],nt
SMILES,BAZ2B inh,HP1b binding inh,PLK1 PBD block,JMJD2A Tudor inh,G9a block,PI5P4Ka inh
O=C(c1cccc(-n2cccc2)c1)N1CCN(S(=O)(=O)c2c(F)cccc2F)CC1,2%,?,-13%,35µM*,67%,-28
O=C(N/N=C/c1ccccn1)c1ccc(NC(=O)c2ccc(F)cc2)cc1,3%,40%,-15%,-22%,50µM*,-4
CC(NC(=O)C1CCN(S(=O)(=O)c2ccccc2)CC1)c1ccccc1 (stereo not drawn),-7%,?,-2%,?,55%,8
O=C(CC1C(=O)NCCN1Cc1ccccc1C(F)(F)F)NC1CCCCC1 (stereo not drawn),-9%[57.1 µM],31%,?,-6%,40µM*,2
COc1cccc(C2CC(c3ccc(C)cc3)=NN2C(=O)c2ccccc2F)c1OC (stereo not drawn),-7%,20%,-3%,-27%,22%,-5
CC(=O)c1ccc(-c2cnc3c(NC=O)cc(-c4ccc(S(C)(=O)=O)cc4)cn23)cc1,nt,nt,-2%,nt,nt,?
CN(C)/N=C/C=C1\CC/C(=C\c2ccc(F)c(F)c2)C1=O,nt,23%,-15%,?,nt,0
O=C(NC1CCS(=O)(=O)C1)Oc1ccccc1 (stereo not drawn),-2%,-4%,27µM*,-17%[11.4 µM],-1%[12.7 µM],-15
COCCn1c(SCC(=O)OCc2ccccc2)nc2c1c(=O)[nH]c(=O)n2C,-3%,1%,?,-8%,32µM*,0
COc1ccc(S(=O)(=O)N2CCOCC2)cc1NC(=O)CCCOc1ccc(Cl)cc1C,-1%,23%,5%,-6%,nt,3
CC(=O)N1CCC(C(=O)Nc2nnc(C(C)C)s2)CC1,nt,8%,nt,-9%,nt,nt
O=C(OCc1ccccc1)N(CCF)c1cn(Cc2ccccc2)c(=O)n(Cc2ccccc2)c1=O,nt,14%[57 µM],-8%,-14%,nt,0
O=[N+]([O-])c1ccc2nc(SCc3cn4cccnc4n3)[nH]c2c1,-1%,49%,-5%,9%,?,1
CC(=O)N1[C@H](Cc2ccccc2)C=C[C@]1(C)C(=O)NCc1ccc(C)o1,-11%,19%,-17%,-20%,6.3µM*,-21
Nc1ccc(C(=O)Nc2cccc(NC(=O)c3ccc(N)cc3)c2)cc1,-24%,-15%,27µM*,?,16%,-2
O=C(CSc1ccc2nnc(-c3ccccn3)n2n1)Nc1nccs1,nt,53%,3%,32µM*,-6%,-1
CCn1c(C)cc(/C=C2/SC(=O)N(C(C)C(=O)OC)C2=O)c1C (stereo not drawn),?,-8%,-4%,?,?,-7
CCOC(=O)c1nc2sc(C)c(C)c2c(=O)[nH]1,-1%,12%,-6%,?,-11%,nt
Cn1cccc1Cc1nnc(SCC(=O)NCC2CCCO2)n1-c1ccc(F)cc1 (stereo not drawn),-6%,21%,4%,0%,35µM*,-8
O=C(COC(=O)c1ccc(S(=O)(=O)NCc2ccco2)cc1)Nc1ccc(Cl)cn1,56µM*,-31%,?,?,50µM*,?
Cc1ccc(S(=O)(=O)/N=C(/NC(=S)Nc2ccccc2)c2ccccc2)cc1,6%,-10%,?,-13%,?,3
CCOC(=O)c1c(C)oc2ncnc(Nc3ccc(OC)cc3OC)c12,1%,31%,nt,-7%,2%[59 µM],nt
Cc1cc(OCc2cc(C(=O)N(C)CC3CCOCC3)no2)cc(C)c1Cl,2%,22%,27µM*,?,20%,-7

# Source: PubChem BioAssay
